Screening results (PubChem)
Shn3 inh set2: reduction of Shn3 3'UTR firefly luciferase signal, primary screen, Schnurri-3 inhibitor project, cell-based, Clone20 osteoblasts, set 2; Clone20 osteoblast Shn3 3'UTR firefly luciferase, 24 h; inhibition, % at 12.5 µM; 360,000 compounds, 0.52% hits;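 active means mean inhibition of at least 75% with every replicate also reaching 75%; inconclusive means mean inhibition at least 75% but some replicate below; inactive means mean inhibition below 75%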;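 further: 0% = median of neutral control wells and 100% = pilot-screen positive control compound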
CF NFkB block: inhibitors of PAF-induced NF-kB signaling, primary screen, cell-based, GFP fluorescence, uHTS. KKLEB NF-kB-GFP reporter, GFP fluorescence overnight. inhibition, % at 5 µM. 360,000 compounds, 0.86% hits;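 active means at least 50% inhibition at 5 µM, scaled per plate between neutral and stimulator controls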;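 further: PAF is a Pseudomonas aeruginosa culture filtrate used as stimulus; plate controls were PAF-stimulated DMSO wells for no effect and unstimulated DMSO wells for full effect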
KKLEB tox: cytotoxicity in KKLEB CF airway cells, primary screen, cytotoxicity control for CF NF-kB inhibitor project, cell-based, uHTS, fluorescence assay plates. KKLEB CF airway cells viability, ATPlite luminescence, overnight; active compounds read low; cells stimulated with P. aeruginosa culture filtrate. activity change (cytotoxicity), % at 5 µM. 360,000 compounds, 0.36% hits. AID 602141, 2011;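 active means corrected activity change at or below -50% at 5 µM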
HIF-2a block: HIF-2a reporter inhibitors, primary screen, luminescence, 786-0 RCC cells. 786-0 RCC cells HIF-2a reporter, luciferase luminescence, overnight. inhibition, % at 18.8 µM. 360,000 compounds, 0.72% hits;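 active means inhibition of the luminescence signal of 40% or more relative to plate controls, in a single-dose primary screen at 18.75 µM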
Peg3 prom inh: Peg3 promoter-driven luciferase inhibitors, primary screen, cell-based, HeLa, luciferase luminescence; inhibition, % at 20 µM; 360,000 compounds, 1.7% hits; AID 588405, 2011; HeLa PEG-Prom luciferase reporter, overnight;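 active means inhibition of at least 50% at 20 µM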
TRPM1 prom inh: inhibitors of MITF-dependent TRPM1 promoter reporter, primary screen, cell-based, SK-MEL-5, single point, luciferase; SK-MEL-5 TRPM1 promoter luciferase, 24 h; inhibition, % at 12.5 µM; 330,000 compounds, 0.83% hits; AID 488899, 2010;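 active means mean inhibition across replicates of 60% or more, whatever share of single replicates reaches that level; inconclusive means some that reach 60%, reason not given; inactive means mean inhibition across replicates below 60%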
Mdm2-MdmX confirm: retested Mdm2-MdmX interaction blockers, confirmation, cell-based, luminescence, single concentration, set 2. shares compounds with HIF-2a block. SaOS-2 split-luciferase Mdm2/MdmX complementation. inhibition, % at 8 µM. 740 compounds, 99% hits;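 active means mean inhibition of the luminescence signal across two replicates at or above 26 percent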
Target sequence (O15151 whole entry, looked up): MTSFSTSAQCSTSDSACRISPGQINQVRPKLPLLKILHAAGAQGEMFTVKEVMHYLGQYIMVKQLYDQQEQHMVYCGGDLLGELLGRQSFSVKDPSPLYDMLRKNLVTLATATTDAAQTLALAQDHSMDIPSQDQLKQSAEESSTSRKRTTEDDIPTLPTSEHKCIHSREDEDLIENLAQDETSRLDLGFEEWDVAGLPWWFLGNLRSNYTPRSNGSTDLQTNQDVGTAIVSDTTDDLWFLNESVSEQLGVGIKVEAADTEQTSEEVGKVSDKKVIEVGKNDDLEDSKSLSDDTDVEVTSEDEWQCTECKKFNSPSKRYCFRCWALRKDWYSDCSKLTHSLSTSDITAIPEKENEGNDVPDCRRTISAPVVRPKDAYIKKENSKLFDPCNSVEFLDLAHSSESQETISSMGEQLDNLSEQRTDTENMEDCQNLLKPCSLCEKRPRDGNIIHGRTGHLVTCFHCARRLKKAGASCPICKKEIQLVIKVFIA
Target sequence (Q00987 whole entry, looked up): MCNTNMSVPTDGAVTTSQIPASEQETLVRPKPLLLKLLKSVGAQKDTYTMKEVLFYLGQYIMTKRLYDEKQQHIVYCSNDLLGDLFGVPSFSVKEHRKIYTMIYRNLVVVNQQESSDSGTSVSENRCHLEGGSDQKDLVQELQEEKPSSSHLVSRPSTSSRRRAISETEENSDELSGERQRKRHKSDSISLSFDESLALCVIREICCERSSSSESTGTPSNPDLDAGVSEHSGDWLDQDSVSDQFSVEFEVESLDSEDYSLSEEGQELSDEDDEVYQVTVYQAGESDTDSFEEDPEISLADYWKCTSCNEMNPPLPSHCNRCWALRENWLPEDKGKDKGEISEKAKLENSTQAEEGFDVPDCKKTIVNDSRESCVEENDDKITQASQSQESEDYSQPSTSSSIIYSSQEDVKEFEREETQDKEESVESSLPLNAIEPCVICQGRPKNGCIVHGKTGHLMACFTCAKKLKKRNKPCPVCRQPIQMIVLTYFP
HIF-2a inh conf: HIF-2a reporter inhibitor retest, confirmation, luminescence, 786-0 RCC cells; shares compounds with HIF-2a block; HIF-2a luciferase reporter luminescence, overnight; inhibition, % at 18.8 µM; 1,800 compounds, 56% hits; AID 651580, 2012;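 active means mean inhibition across four replicates of at least 40 percent at the single tested concentration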
HIF-1a counter: HIF-1a luciferase reporter signal reduction – MiaPaCa-2 cells, single concentration, counter-screen for HIF-2a inhibitor project, confirmation | inhibition, % at 18.8 µM | AID 651589, 2012 | MiaPaCa-2 HIF-1a luciferase reporter, desferoxamine, overnight | 1,800 compounds, 72% hits | shares compounds with HIF-2a block;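 active means mean inhibition of the reporter signal across four replicates at the single tested dose of 50% or more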
* = called active by the depositor; ? = inconclusive; / = no result given. Rows were chosen to be rich in hits. Some 2.8% of all compounds tested hit in one or more screens of this group.

SMILES	Shn3 inh set2	CF NFkB block	KKLEB tox	HIF-2a block	Peg3 prom inh	TRPM1 prom inh	HIF-2a inh conf	HIF-1a counter	others
Cc1nnnn1/C(=C\c1ccccc1)C(=O)OCC(=O)Nc1ccc(Cl)cc1F	-13	84*	-70*	88*	98*	51	96*	56*
C#CC(=O)N(c1cc(OC)ccc1OC)C(C(=O)NC1CCCC1)c1cccs1 (stereo not drawn)	90*	97*	-97*	92*	107*	/	99*	105*	Mdm2-MdmX confirm=103*
COc1ccc(/C=C2\SC(=O)N(CCCC(=O)Nc3cc(Cl)ccc3C(=O)O)C2=O)cc1	71	-4	-2	89*	76*	89*	98*	99*
COC(=O)COc1ccc(S(=O)(=O)N2CCN(c3ccccc3F)CC2)cc1	-7	-2	5	66*	11	4	12	-1
COc1cc(/C=C/c2cc(C(F)(F)F)[nH]c(=O)n2)cc(OC)c1OC	-11	-2	24	40*	25	23	26	-3
CCOC(=O)C1CCN(c2c(Nc3ccc(C)c(C)c3)c(=O)c2=O)CC1	2	6	-1	13	21	-4	/	/
COc1cc(/C=N/NC(=O)c2ccccc2O)ccc1OCC(=O)Nc1ccccc1	-11	10	-4	-54	-193	-72	/	/
CC(=O)N(Cc1c(C)nn(-c2ccccc2)c1Cl)c1ccc(Cl)cc1	17	18	-10	29	22	-1	/	/
Cc1cc(SC#N)cc(C)c1NC(=O)CCl	-3	49	-31	46*	28	35	54*	26
CCOc1ccc(C(C)=O)cc1CN1C(=O)C(=O)N(CC)C1=O	-33	-2	8	13	2	25	/	/
Cc1ccc(F)c(NC=C2C(=O)OC(C)(C)OC2=O)c1	2	6	-6	2	0	-11	/	/
CNC(=O)c1nnsc1S(=O)(=O)c1ccc(Cl)cc1	99*	90*	-92*	65*	106*	85*	74*	50*	Mdm2-MdmX confirm=104*
NCCN1C(=O)S/C(=C\c2ccc3c(c2)OCO3)C1=O	63	-14	11	86*	-8	?	95*	67*
COc1ccc(/C=C/C(=O)C23CC4CC(CC(C4)C2)C3)cc1CN1CCOCC1	-31	13	-6	44*	48	-2	2	42
Cc1ccc2sc(N(CCCN(C)C)C(=O)CCS(=O)(=O)c3ccccc3)nc2c1C	57	92*	-81*	88*	108*	33	24	77*
COc1ccccc1-c1cc2nc(C)c(CCC(=O)NCc3ccc(F)cc3)c(C)n2n1	15	9	9	35	8	-5	/	/
COc1cccc(C(=O)/C=C/c2ccc(OCC#N)c(OC)c2)c1	3	12	-28	85*	107*	55	42*	105*
Cc1ccc(-n2nc3c(N4CCC(C(=O)NCCc5ccccc5C)CC4)nnc(C)c3c2C)cc1	18	19	0	49*	58*	94*	-5	46
CCOc1ccccc1C(=O)N1CCN(c2cccc(Cl)c2)CC1	1	41	-30	4	10	48	/	/
CN(C(=O)CSc1nc2[nH]ncc2c(=O)[nH]1)c1ccccc1	1	5	-8	-2	12	-10	/	/
O=[N+]([O-])c1ccc(O)c(-c2cc(C(F)(F)F)nc(-c3ccccc3)n2)c1	90*	72*	-65*	27	79*	89*	/	/	Mdm2-MdmX confirm=102*
CCn1c(SCC(=O)NCc2ccccc2)nc2c(c1=O)SC(C)C2 (stereo not drawn)	7	3	-1	13	2	-13	/	/
Cc1sc2ncnc(Nc3ccc(N4CCOCC4)cc3)c2c1-c1ccccc1	-10	24	-14	45*	29	4	24	79*
CCOC(=O)c1c(N)sc2c(OCC)c(Br)ccc12	-18	-13	13	-99	-43	-7	/	/
O=C(Nc1nccs1)c1cnc2sccn2c1=O	-27	7	3	-118	-117	/	/	/
SMILES	Shn3 inh set2	CF NFkB block	KKLEB tox	HIF-2a block	Peg3 prom inh	TRPM1 prom inh	HIF-2a inh conf	HIF-1a counter	others
CCOC(=O)c1cnc2c(c(C)nn2C)c1Oc1cc(Cl)cc(Cl)c1	3	3	0	12	4	4	/	/
CC(=O)O[C@@H]1C[C@H]2C(C)(C)C(=O)C=C[C@]2(C)[C@H]2CC[C@@]3(C)[C@H](c4ccoc4)OC(=O)[C@H]4O[C@]43[C@@]21C	-4	28	19	58*	31	12	49*	77*
OCC[C@@H]1C[C@H](O)[C@@H](O)[C@]2(OCc3ccc(CO)cc32)O1	-47	-6	2	5	6	/	/	/
COc1ccccc1Oc1cc(C#N)c(C#N)cc1-n1nnc2ccccc21	-1	7	-4	46*	23	21	20	54*
COc1ccc(Cl)cc1Cn1c(C)c(C(=O)NCc2cccc([N+](=O)[O-])c2)sc1=O	-8	-7	6	-5	8	/	/	/
CC(Oc1ccccc1)C(=O)Nc1nc(-c2ccncc2)cs1 (stereo not drawn)	15	27	-32	28	-4	-12	/	/
Cc1ccccc1Cn1cnc2c(cnn2C(C)(C)C)c1=O	-9	7	-6	-19	-7	-10	/	/
CC1CCN(Cc2c(C(=O)N/N=C/c3cc(Br)ccc3O)nnn2-c2nonc2N)CC1	?	37	-21	6	74*	65*	/	/	Mdm2-MdmX confirm=91*
COc1ccc(NC(=O)c2cc(C3CCCCN3C(=O)c3cc(OC)c(C)c(OC)c3)on2)c(C)c1 (stereo not drawn)	8	0	-5	24	29	/	/	/
